Assay results taken from PubChem BioAssay (EPA / NIEHS).
Values joined by “and” are separate entries in the source; they are usually repeats but may differ in a detail not shown here. Identical values can stand only once. Some compounds were tested as several samples or in several runs, with calls that do not always agree. Active and inactive are the calls of the source. The calls were made as follows: active = hit-call score of the fitted dose curve at least 0.9, where 1 is the maximum; inactive = score below 0.9.

experiment: ATG_ERE_CIS: Attagene CIS-FACTORIAL HepG2 Assay for Estrogen Response Element (ERE) (AID 2282940); settings: HepG2 ERE cis-reporter, Attagene RNA transcript; actives raise or lower the signal
Description: ATG_CIS is a cell-based, multiplexed-readout assay that uses HepG2, a human liver cell line, with measurements taken at 24 hours after chemical dosing in a 24-well plate.ATG_ERE_CIS is one of 52 assay component(s) measured or calculated from the ATG_CIS assay. It is designed to make measurements of mRNA induction, a form of inducible reporter, as detected with fluorescence intensity signals by Reverse transcription polymerase chain reaction (RT-PCR) and Capillary electrophoresis technology.Data from the assay component ATG_ERE_CIS was analyzed into 1 assay endpoint. This assay endpoint, ATG_ERE_CIS, was analyzed with bidirectional fitting relative to DMSO as the negative control and baseline of activity. Using a type of inducible reporter, measures of mRNA for gain or loss-of-signal activity can be used to understand the reporter gene at the transcription factor-level as they relate to the gene ESR1. Furthermore, this assay endpoint can be referred to as a primary readout, because this assay has produced multiple assay endpoints where this one serves a reporter gene function. To generalize the intended target to other relatable targets, this assay endpoint is annotated to the nuclear receptor intended target family, where the subfamily is steroidal.
Human liver HepG2 cells are transiently transfected with multiple reporter transcription units (MRTUs) in 6-well plates using FuGene 6 reagent (Roche; 3 ml FuGene/1 mg DNA). The MRTU constructs are regulated by a cis-regulating element (promoter). […] A major difference between the CIS and TRANS system is that in CIS activities of endogenous TFs are measured, whereas the TRANS assay evaluates changes in activities of exogenous, chimeric NR-Gal4 proteins. […] At the end of 24 hour incubation, total RNA was isolated using TriZol reagent (Invitrogen). The isolated RNA is then reverse-transcribed using oligo(dT) primer and Mo-MLV reverse transcriptase (Invitrogen) with DNAse I (Ambion) treatment for 30 min. The one-tenth of the produced cDNA was amplified by PCR using Taq DNA polymerase (Invitrogen) and two reporter sequence-specific primers. The PCR products were fluorescently labeled by primer extension with 6-arboxyfluorescein (6-FAM) 5'-labeled reporter sequence-specific primer (2 min at 95 C, 20 s at 68 C and 10 min at 72 C) and these products were digested with 5U of HpaI (New England Biolabs) for 2h at 37 C. The fragments were purified using Qiaquick PCR columns (Qiagen), analyzed on an ABI 3130xL genetic analyzer (Applied Biosystems) with peak positions identified by using a set of X-rhodamine (ROX)-labeled MapMarker1000 molecular weight standards (BioVentures). The raw capillary electrophoresis data was processed using Attagraph software (Attagene).

| Structure (SMILES) | outcome | AC50 |
| --- | --- | --- |
| Cc1cc(C)c(O)c(C)c1 | inactive | – |
| C[C@@H]1C[C@H]2[C@@H]3CCC4=CC(=O)C=C[C@]4(C)[C@@]3(F)[C@@H](O)C[C@]2(C)[C@@]1(O)C(=O)COP(=O)(O)O | inactive | – |
| CCCOC(=O)c1ccc(O)cc1 | – | 6.06 µM (active) and 16 µM (active) |
| CCCCCCCCOC(=O)CCCCCCCCC(=O)OCCCCCCCC | inactive | – |
| CCCCCCCCCCCCCCCS(=O)(=O)Oc1ccccc1 | inactive | – |
| CC(C)(C)c1cc(C(C)(C)C)c(O)c(C(C)(C)C)c1 | inactive | – |
| CCCCC(CC)COC(=O)CCCCC(=O)OCc1ccccc1 (stereo not given) | inactive | – |
| CC#C[C@]1(O)CC[C@H]2[C@@H]3CCC4=CC(=O)CCC4=C3[C@@H](c3ccc(N(C)C)cc3)C[C@@]21C | inactive | – |
| O=C(O)Cc1cc(I)c(Oc2cc(I)c(O)c(I)c2)c(I)c1 | inactive | – |
| Cc1ccc(S(=O)(=O)O)c(C)c1 | inactive | – |
| OC1CCC(C2CCCCC2)CC1 (stereo not given) | – | 27 µM (active) and 27.4 µM (active) and 27.5 µM (active) |
| COC(=O)CCCCC(=O)OC | inactive | – |
| CC(C)(C)CC(C)(C)c1ccc(O)c(-n2nc3ccccc3n2)c1 | inactive | – |
| COCC(C)OCC(C)O (stereo not given) | inactive | – |
| COc1cc(CCC(=O)CC(=O)CCc2ccc(O)c(OC)c2)ccc1O | inactive | – |
| CC(=O)CC(C)(C)O | inactive | – |
| CCCCCCCCCCCCCC[N+](C)(C)C | inactive | – |
| CC1=C(/C=C/C(C)=C/C=C/C(C)=C/C(=O)O)C(C)(C)CCC1 | inactive | 112 nM (active) |
| CN1CCC[C@H]1c1cccnc1 | inactive | 49400 nM (active) |

| Structure (SMILES) | outcome | AC50 |
| --- | --- | --- |
| O=C(/C=C/c1ccc(O)cc1)CC(=O)/C=C/c1ccc(O)cc1 | inactive | – |
| N#C[C@@H]1CC(F)(F)CN1C(=O)CNC1CC2CCC(C1)N2c1ncccn1 (stereo not given in full) | inactive | – |
| Cc1cc(CCN2CCN(c3nsc4ccccc34)CC2)cc2c1NC(=O)CC2(C)C | inactive | – |
| O=C(OCCOCCOC(=O)c1ccccc1)c1ccccc1 | inactive | – |
| c1ccc2c(c1)ccc1ccccc12 | inactive | – |
| CC(C)CCCCCCOC(=O)CCCCC(=O)OCCCCCCC(C)C | inactive | – |
| Oc1cccc(O)c1 | inactive | – |
| OCCC(F)(F)C(F)(F)C(F)(F)C(F)(F)C(F)(F)C(F)(F)C(F)(F)C(F)(F)F | – | 9.11 µM (active) and 8.41 µM (active) |
| Nc1cccc2c(N)cccc12 | inactive | – |
| CCOC(=O)CC(O)(CC(=O)OCC)C(=O)OCC | inactive | – |
| OC1CCCCC1 | inactive | 100000 nM (active) |
| Oc1cc2ccccc2c2ccccc12 | inactive | – |
| CCCCCCCCCCCCN1CCCC1=O | inactive | – |
| NC(=O)N(O)[C@@H]1C=C[C@H](Oc2cccc(Oc3ccc(F)cc3)c2)C1 | inactive | – |
| O=C1OC2(c3ccccc31)c1cc(Br)c(O)c(Br)c1Oc1c2cc(Br)c(O)c1Br | inactive | – |
| CCN(CC)CCNc1ccc(CNC=O)c2sc3ccc(OC)cc3c(=O)c12 | – | 722 nM (active) |
| ClC1=C(Cl)C(Cl)(Cl)C(Cl)=C1Cl | inactive | – |
| O=c1c(-c2ccc(O)cc2)coc2cc(O)ccc12 | – | 410 nM (active) [middle of 4 runs] |
